In PubChem BioAssay AID489025 (Southern Research Specialized Biocontainment Screening …, 2010) one finds outcome data, which are given here for 120 molecules.

SMILES strings stand for the structures. Hit rate of the full screen: of about 2,300 compounds, about 790 (34%) were called active. No rule for the calls is given here. Some of the results follow. Entries with a potency or affinity are not part of this list.

This experiment can be described thus: THP-1 cell cytotoxicity, dose response, cytotoxicity control for non-replicating M. tuberculosis project (AID 489025). Conditions: THP-1 cell viability; series mostly up to 40 µM.
Turning to `Nc1ccccc1Nc1ccccc1`, the molecule was classed as inactive.
With `CC1(C)CC(=O)C=C(Nc2ccccc2N)C1`, the outcome was inactive.
The result for `CSCCOC(=O)COc1ccc(/C=N/NC(=O)c2c(Cl)cnn2C)cc1` reads “inactive”; that for `CCOC(=O)CC(NS(=O)(=O)Cc1ccccc1)c1ccc(C)cc1` (stereo not given), “inactive”; that for `CCCCC1CCC(C(=O)Nc2ccc(S(=O)(=O)Nc3nccs3)cc2)CC1` (stereo not given), “inactive”.
With `COC(=O)COc1ccc(S(=O)(=O)N2CCCCCC2)cc1` the entry was “inactive”; with `CC1(C)Oc2ccc(NC(=O)C3COc4ccccc4O3)cc2O1` (stereo not given), “inactive”; with `CCc1nnc(NC(=O)c2cc3ccccc3oc2=O)s1`, “inactive”.
The result for `CC(C)(C)NC(=O)c1ccc(NC(=O)c2ccccc2-c2ccccc2C(=O)O)cc1` reads “inactive”; that for `COC(=O)COc1ccc2c(=O)c(-c3ccccc3OC)coc2c1`, “inactive”.
With `O=C(COC(=O)c1cc2ccccc2oc1=O)Nc1ccc(F)cc1F`, the call was inactive.
Turning to `O=C(CCSc1ccc(Cl)cc1)NC1CCCC1`, the molecule was classed as inactive.
With `CCc1ccc(NC(=O)COc2ccc3c(c2)OCO3)cc1` the entry was “inactive”; with `COc1ccc(C(=O)COC(=O)CCC(=O)c2cccs2)cc1`, “inactive”; with `Cc1nc(C(=O)Nc2ccccc2)sc1C(=O)Nc1ccccc1`, “inactive”.
`CC1=CC2=NC(=O)/C(=C\c3ccc(OC(=O)c4ccco4)cc3)C(=N)N2O1`: the molecule was called inactive.
As for `CCOC(=O)c1ccc(COC(=O)c2cc3ccccc3oc2=O)o1`, the molecule was called inactive.
With `Cc1cccc(OCC(=O)NNC(=O)c2cc3ccccc3oc2=O)c1` the entry was “inactive”.
As to `COc1cccc(OCC(=O)NNC(=O)C(=O)Nc2cccc(C)c2)c1`, the outcome was inactive.
With `O=c1oc(-c2ccccc2[N+](=O)[O-])nc2ccccc12` the entry was “inactive”; with `O=C(NC1=NCCS1)c1ccc(-c2ccc(Cl)cc2)o1`, “inactive”; with `NC(=O)c1ccc(-c2ccc(Br)cc2)o1`, “inactive”.
With `CCOc1ccc(C(=O)Nc2ccc(N3CCN(C)CC3)cc2)cc1Br` the entry was “inactive”; with `O=C(NNC(=O)c1ccccc1F)c1ccc(-c2ccc(Cl)cc2)o1`, “inactive”.
With `CC(=O)N1CCN(c2cc3c(cc2F)c(=O)c(C(=O)O)cn3C2CC2)CC1` the entry was “inactive”; with `CCCCn1c(O)c(/C=C2/C=CC=N2)c(=O)[nH]c1=O`, “inactive”; with `COC(=O)C(O)(c1ccc(NC(=S)NC(=O)c2ccccc2)cc1)C(F)(F)F` (stereo not given), “inactive”.
With `CCOC(=O)CCSc1n[nH]c(=S)s1`, the molecule was classed as inactive.
The result for `COC(=O)CN(C#N)c1nc(N(C)C)nc(N(C)C)n1` reads “inactive”.
Regarding `Cc1ccc2nc3c(c(N)c2c1)CCN3c1ccccc1`, the molecule was called inactive.
With `O=C(c1cc([N+](=O)[O-])cc([N+](=O)[O-])c1)N(Cc1nnc(-c2ccccc2Cl)o1)C1CC1`, the outcome was inactive.
With `O=C(COc1ccc2ccccc2c1)N/N=C/c1ccccn1` the entry was “inactive”; with `CCn1cc(/C=N\NC(=O)c2ccc(F)cc2)cn1`, “inactive”.
Turning to `COc1ccc(C(=O)Nc2ccccc2C(=O)N/N=C/c2ccco2)cc1`, the molecule was called inactive.
As to `O=C(COc1ccccc1)Nc1ccc(F)cc1`, the call was inactive.
On to `COc1ccc(C2=NC(=O)/C(=C\c3cc(OC)c(OC)c(OC)c3)O2)cc1`, for which the call was inactive.
With `CSc1nnc(Cc2ccc3c(c2)OCO3)o1` the entry was “inactive”.
Consider `Oc1ccccc1-c1nnc(COc2ccccc2)o1`, for which the molecule was called inactive.
With `Cc1ccc(-c2nnc(-c3ccccc3)o2)cc1` the entry was “inactive”.
The result for `Cc1cc(C)cc(NC(=O)CCc2ccc(C)o2)c1` reads “inactive”; that for `Cn1c(=O)c(Oc2ccc(F)cc2)c(O)c2ccccc21`, “inactive”; that for `Nc1nnc(SCCCC(=O)c2ccc(Br)cc2)s1`, “inactive”.
The result for `CC(C)(C)c1cc(CN2CCC(O)CC2)cc(C(C)(C)C)c1O` reads “inactive”; that for `Cc1cc(C(=O)NNc2cc(Cl)ccc2Cl)no1`, “inactive”; that for `Cc1ccc(SCCC(=O)OCC(=O)NCC2CCCCC2)cc1`, “inactive”.
Take `Cc1ccccc1OCCC(=O)OCC(=O)NNC(=O)c1cccs1`: the result was inactive.
With `COc1cc(/C=N/NC(=O)c2ccncc2)ccc1OC(=O)c1cccc(F)c1`, the molecule was classed as inactive.
With `Cc1ccc(NC(=O)C2CC2c2ccccc2)cc1` (stereo not given) the entry was “inactive”; with `O=C(NNc1ccc([N+](=O)[O-])cc1)C1CC1c1ccccc1` (stereo not given), “inactive”.
The result for `O=C(N/N=C/c1cccc2nccnc12)c1ccncc1` reads “inactive”; that for `O=C(COC(=O)c1ccc(Br)o1)NC1CCCCC1`, “inactive”.
The result for `COc1cccc(OCCNC(=O)c2cc([N+](=O)[O-])cc([N+](=O)[O-])c2)c1` reads “inactive”.
For the molecule `O=C(N/N=C/c1ccccn1)c1cccc([N+](=O)[O-])c1`, the molecule was called inactive.
With `CC(/C=C/c1cccc([N+](=O)[O-])c1)=N\NC(=O)c1ccncc1` the entry was “inactive”; with `Cc1ccc(CSCCNC(=O)c2cccc([N+](=O)[O-])c2)cc1`, “inactive”; with `O=C(N/N=C/C=C/c1cccc([N+](=O)[O-])c1)c1ccncc1`, “inactive”.
The result for `FC(F)(F)c1ccc(-c2nnc(-c3cccnc3)o2)cc1` reads “inactive”.
The result for `CC1CCCN(CCSc2ccc(Cl)cc2)C1` (stereo not given) reads “inactive”; that for `CCC(C)(C)c1ccc(OCC(=O)Nc2ccncc2)cc1`, “inactive”; that for `COc1ccc(-n2c3c(cc(C(=O)NNc4ccccc4)c2=O)C(=O)CC(C)(C)C3)cc1`, “inactive”.
Consider `Cc1cccc(NC(=O)COC(=O)CCc2c[nH]c3ccccc23)c1`, for which the result was inactive.
With `Cc1ccc(C(C)C)c(OCC(=O)OCc2c(C)noc2C)c1` the entry was “inactive”; with `CCOC(=O)COc1ccc(C(=O)Nc2cccc(Cl)c2C)cc1`, “inactive”; with `c1ccc(-c2nnc(SCc3nnc(-c4cccs4)o3)o2)cc1`, “inactive”.
With `O=C1c2ccccc2CC1Sc1nnc(-c2ccncc2)o1` (stereo not given) the entry was “inactive”; with `CCOC(=O)Cc1nc2cc(Cl)ccc2o1`, “inactive”.
For the molecule `CCCCCCOc1ccc(N2C(=O)CC(N3CCN(C(=O)c4ccco4)CC3)C2=O)cc1` (stereo not given), the result was inactive.
With `CC(/C=C/c1ccc2c(c1)OCO2)=N/NC(=O)C1COc2ccccc2O1` (stereo not given) the entry was “inactive”.
The result for `Cc1ccccc1NC(=O)C1COc2ccccc2O1` (stereo not given) reads “inactive”; that for `O=C(Nc1cccc([N+](=O)[O-])c1)C1COc2ccccc2O1` (stereo not given), “inactive”; that for `O=C(Nc1ccc([N+](=O)[O-])cc1)C1COc2ccccc2O1` (stereo not given), “inactive”.
In the case of `COc1ccc(NC(=O)C2COc3ccccc3O2)cc1` (stereo not given), the molecule was classed as inactive.
Take `O=C(Nc1cccc(Cl)c1)C1COc2ccccc2O1` (stereo not given): the call was inactive.
With `CC(C)(C)c1ccc2c(c1)OC(C(=O)N/N=C\c1ccccn1)CO2` (stereo not given) the entry was “inactive”.
For `CC(C)NC(=O)C1COc2ccccc2O1` (stereo not given), the call was inactive.
With `CN1CCC(O)(c2ccccc2)C(C(=O)c2ccccc2)C1` (stereo not given), the result was inactive.
The result for `COc1cccc(NC(=O)COC(=O)Cc2ccc(Br)cc2)c1` reads “inactive”; that for `COc1ccc(OCCC(=O)OCC(=O)Nc2ccc(Br)cc2)cc1`, “inactive”.
With `Cn1ccsc1=NC(=O)c1ccccc1F` the entry was “inactive”; with `Cc1ccccc1C(=O)NNc1ccc([N+](=O)[O-])cc1`, “inactive”; with `CC(C)(C)Sc1ccc2nc3c(n2c1)CCCC3`, “inactive”.
With `COc1ccc(N=Cc2nc(-c3ccccc3)oc2OC(C)=O)cc1` the entry was “inactive”.
As to `CCCOc1ccc(N2C(=O)CC(N3CCCC(C(=O)N4CCCC4)C3)C2=O)cc1` (stereo not given), the outcome was inactive.
With `Cc1ccc(C2=NN(C)c3nc4ccccc4n3C2)cc1` the entry was “inactive”; with `COc1cccc(C(=O)OCC(=O)c2ccc(Br)s2)c1OC`, “inactive”; with `O=C(COC(=O)c1ccccc1)NC12CC3CC(CC(C3)C1)C2`, “inactive”.
With `C=CCN1C(=O)C2(NNc3ccccc3O2)c2ccccc21` (stereo not given) the entry was “inactive”; with `O=C(NCCC1=CCCCC1)c1coc(=O)c(Br)c1`, “inactive”; with `COc1ccc(C2=Nc3ccccc3OC2)cc1`, “inactive”.
With `Cc1ccc(N2C(=O)CC(Sc3nccc(C)n3)C2=O)cc1` (stereo not given) the entry was “inactive”.
As for `COC(=O)c1ccc(Cn2cc(C(F)(F)F)cc([N+](=O)[O-])c2=O)cc1`, the call was inactive.
The result for `COc1ccc(C(=O)OCn2nnc3ccccc3c2=O)cc1[N+](=O)[O-]` reads “inactive”; that for `Cc1cccc(C)c1NC(=O)COC(=O)CCc1c[nH]c2ccccc12`, “inactive”.
The result for `C=C[C@]1(C)C=C2CCC3[C@](C)(CCC[C@@]3(C)C(=O)O)C2CC1` (stereo not given in full) reads “inactive”.
With `Oc1c(Br)cc(Br)cc1/C=N/c1nccs1` the entry was “inactive”; with `Cc1nnc(C)n1/N=C/c1cc(Br)cc(Br)c1O`, “inactive”; with `Cc1ccc(-c2nnc(SCC#CCOC(=O)c3ccco3)o2)cc1`, “inactive”.
As for `CCOC(=O)COc1ccc2c(c1)c(C(=O)OCC)c(C)n2CC`, the molecule was classed as inactive.
With `COC(=O)c1ccc(OCC(=O)c2cccc(OC)c2)cc1` the entry was “inactive”.
With `O=C(Nc1ccccc1N1CCCC1)c1cccc(F)c1` the entry was “inactive”.
In the case of `O=C(COc1ccc(Cl)cc1)NNC(=O)c1ccccn1`, the result was inactive.
The result for `O=C(N/N=C/c1ccc[nH]1)c1cccnc1` reads “inactive”; that for `COc1cccc(NC(=O)c2ccc(C(=O)c3ccccc3)o2)c1`, “inactive”; that for `O=C(Nc1ncccc1O)c1ccc(Oc2ccccc2)cc1`, “inactive”.
With `COc1ccc(OCC(=O)NNC(=O)c2ccccn2)cc1` the entry was “inactive”.
The result for `CCc1ccc(NC(=O)C(=O)NNC(=O)COc2cccc(OC)c2)cc1` reads “inactive”.
For the molecule `Brc1ccc(CSc2nnc(-c3ccco3)o2)cc1`, the call was inactive.
With `COc1ccc([C@@]2(O)c3c(ccc(CC=C(C)C)c3O)NC(=O)[C@@H]2OC)cc1` the entry was “inactive”.
In the case of `CCCOC(=O)NC1CCS(=O)(=O)C1` (stereo not given), the molecule was called inactive.
As to `Cc1ccc(Sc2ccc(C=C3C(=O)N(C)C(=O)N(C)C3=O)o2)cc1`, the molecule was called inactive.
The result for `CCc1ccc(N2C(=O)CC(N3CCC(C(=O)OC)CC3)C2=O)cc1` (stereo not given) reads “inactive”; that for `CCOC(=O)c1c(C)n(C)c2ccc(OC(C)C(=O)OC)cc12` (stereo not given), “inactive”.
The result for `Oc1ccc(F)c2cccnc12` reads “inactive”; that for `COc1cc(OC)cc(OC(=O)c2ccc3c(=O)n4c(nc3c2)CCC4)c1`, “inactive”; that for `O=C(CCN1CCOCC1)c1ccc(Cl)cc1`, “inactive”.
With `COc1ccc(CN2CCC(C(=O)Nc3ccc(Oc4cccnc4)cc3)CC2)c(C)c1C` the entry was “inactive”.
Regarding `O=C(COc1c(Br)cc(Br)c2cccnc12)N1CCCCC1`, the result was inactive.
With `CCOC(=O)C1(CCc2ccccc2)CCN(Cc2ccccn2)CC1` the entry was “inactive”; with `COc1ccc(/C=N/NC(=O)c2ccncc2)cc1CN1CCOCC1`, “inactive”.
On to `COc1cc(NC(=O)N2CCOCC2)cc(OC)c1`, for which the outcome was inactive.
